CFTR F508del cor – F508del CFTR correction, initial screen, CFBE line, single point; activity (quench increase), % at 7.58 µM; CFBE cells, YFP halide quenching; stimulated with forskolin plus potentiator P3; % fluorescence drop versus neutral controls; hit rate 0.36% among 350,000;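 active means mean added fluorescence quench of at least 8% versus neutral control, with both replicates also reaching 8%; inconclusive means only one of the mean or replicate conditions met; inactive means mean below 8% and not both replicates reaching 8%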;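 further: cells transiently co-express mutant CFTR-F508del with the halide-sensitive YFP; corrector assay measuring rescue of mutant channel to the surface after 24 h compound exposure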
RAD54 branch – inhibitors of human RAD54 branch migration, primary screen, biochemical, fluorescence, single point. DNA repair and recombination protein RAD54-like (Homo sapiens), Q92698. hit rate 0.14% among 360,000. RAD54 Holliday junction branch migration, FAM/BHQ fluorescence. inhibition, % at 10.4 µM. AID 602329, 2012;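 active means mean normalized replicate activity at least 40 and at least half of replicates scoring 40 or more; inconclusive means only one of the two criteria met; inactive means mean below 40 and under half of replicates reaching 40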;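 further: 0% = median of neutral control wells and 100% = median of positive control wells; inhibitors cause a drop in the FAM fluorescence signal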
LGR2 antag – inhibitors of bursicon-induced LGR2 CRE-luciferase signal, primary screen, cell-based, HEK293, CRE-luciferase reporter, bursicon stimulation; hit rate 0.35% among 380,000; AID 720647, 2013; bursicon-stimulated, 4 h; inhibition, % at 9.99 µM;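 active means drop in luminescence signal, shown as inhibition above about 50% in the replicate tests, limit read from the data, passing the limit was not always enough; inconclusive means probably only some replicates passing the limit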;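 further: agonist challenge used bursicon conditioned medium at about half maximal strength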
EWS-Fli inh – EWS/Fli-driven NR0B1 reporter inhibitors, primary screen, A673 cells, NR0B1 luciferase, luminescence, MLPCN library. viability-normalised. hit rate 0.67% among 350,000. inhibition, % at 12.6 µM;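 active means mean inhibition of at least 50% after viability correction, with every replicate also passing that limit; inconclusive means mean reaches 50% but only one of two replicates passes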;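 further: firefly luciferase signal divided by Alamar Blue viability fluorescence both relative to DMSO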
RAD52 inh – RAD52 DNA annealing inhibitors, primary screen, biochemical, FRET, single point, set 2; AID 651710, 2012; DNA repair protein RAD52 homolog (Homo sapiens), P43351; hit rate 0.46% among 360,000; recombinant RAD52 DNA annealing, FRET fluorescence; inhibition, % at 18.7 µM;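 active means every replicate showing at least 50% inhibition; inconclusive means mean inhibition at least 50% but not in every replicate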
Target sequence (P43351 whole entry, looked up): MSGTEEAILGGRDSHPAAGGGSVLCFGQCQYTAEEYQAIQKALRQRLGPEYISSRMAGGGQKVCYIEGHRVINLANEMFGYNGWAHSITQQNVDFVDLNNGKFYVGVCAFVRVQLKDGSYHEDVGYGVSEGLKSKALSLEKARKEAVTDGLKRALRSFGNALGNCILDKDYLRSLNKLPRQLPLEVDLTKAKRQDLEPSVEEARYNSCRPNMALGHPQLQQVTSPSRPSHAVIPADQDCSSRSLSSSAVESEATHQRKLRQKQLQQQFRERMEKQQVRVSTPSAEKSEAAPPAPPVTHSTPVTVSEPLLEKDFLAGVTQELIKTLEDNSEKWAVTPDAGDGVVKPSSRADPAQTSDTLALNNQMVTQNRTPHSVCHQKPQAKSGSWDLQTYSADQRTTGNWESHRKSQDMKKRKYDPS
INS-1E GSIS act – GLuc luminescence reporter in INS-1E cells, primary screen for activators of glucose-dependent secretion of insulin; INS-1E GLuc reporter insulin secretion, 2-3 h; activation, % at 16.6 µM; hit rate 0.61% among 370,000; AID 743287, 2014;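 active means lowest replicate activation of at least 40%, so every replicate reaches that level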;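 further: 0% = median of neutral control wells and 100% = median of IBMX positive control wells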
Active calls of the source: *; i = inactive; u = inconclusive; x = no result shown; ! = a repeat was not active. Most compounds without a hit are left out; they make up all but 1.8% or so of the library.

SMILES | CFTR F508del cor | RAD54 branch | LGR2 antag | EWS-Fli inh | RAD52 inh | INS-1E GSIS act
Cc1cc(C)c(C(=O)/C=C/c2cccs2)c(=O)[nH]1 | -2.2 | x | 18.3 | -8.8 | -87.5 | 10.3
CN1c2ccc(-c3ccc(F)cc3)cc2[C@H]2[C@H](CCN2S(=O)(=O)c2ccc(F)cc2)[C@@H]1CO | u | 0.3 | 12.1 | 55.0* | 31.5 | -0.9
CC(C)[C@H](NC(=O)c1ccccc1F)C(=O)OCC(=O)NC(=O)NC1CCCCC1 | -4.1 | -6.9 | 4.4 | 5.8 | -9.6 | -19.7
COC(=O)/C(=C\Nc1ccc(OC)cc1)NC(=O)c1ccc(Cl)cc1Cl | x | -8.1 | x | x | x | x
C[C@@H]1CCCCO[C@H](CN(C)Cc2ccncc2)[C@H](C)CN([C@@H](C)CO)C(=O)c2cc(NC(=O)c3ccccc3)ccc2O1 | 1.9 | 4.2 | -6.3 | 57.6* | 8.5 | -7.4
CC1(C)CC(=O)C=C(c2ccc(-c3cnc4ccccc4c3)cc2)C1=O | 1.7 | -5.7 | 62.8* | 0.0 | -6.7 | 22.1
OCc1cccc(-c2cnc3c(Nc4cccc(OC(F)(F)C(F)F)c4)nccn23)c1 | 1.8 | -6.9 | 65.5* | -41.4 | -14.4 | -19.4
CC(=O)c1cccc(Nc2ncnc3ccc(Br)cc23)c1 | -2.2 | x | -2.7 | 6.0 | -13.1 | 49.0*
Cc1cc(C(=O)N2CCCC(N3CCN(c4cccc(C(F)(F)F)c4)CC3)C2)n[nH]1 (centres undefined) | 1.7 | 2.3 | 2.2 | x | -25.1 | 6.6
COCC#Cc1cnc2c(c1)C(=O)N([C@@H](C)CO)C[C@H](C)[C@H](CN(C)Cc1ccccc1F)O2 | 2.0 | -8.5 | -13.9 | 3.9 | -5.1 | 16.0
NC(N)=N/N=C/c1ccc(Br)cc1 | 5.7 | x | -17.4 | 56.0* | -10.7 | 5.2
Cc1ccc(/C=N\NC(=O)c2csnn2)cc1 | x | 7.2 | x | x | x | x
COc1ccc(C(=O)Nc2ccc3ccccc3c2)cc1 | -3.8 | 2.4 | 73.7* | 60.7* | 7.3 | 11.4
COc1ccc(S(=O)(=O)N(C)C[C@@H]2Oc3ccc(NC(=O)Nc4ccc5c(c4)OCO5)cc3C(=O)N([C@@H](C)CO)C[C@@H]2C)cc1 | -0.1 | 2.0 | 8.3 | -6.3 | -7.3 | -8.8
COC(=O)c1cnc(Oc2ccc(NC(=O)NC(=O)c3c(OC)cccc3OC)cc2)cc1C(F)(F)F | 6.5 | x | 4.2 | 52.0* | -15.5 | -2.1
CCN1CCCC1CNC(=O)C(=O)Nc1ccccc1OC (centres undefined) | x | -4.6 | 22.0 | x | x | -4.4
Cn1c(Cn2c(=O)sc3ccccc32)nnc1SCC(N)=O | -0.3 | 4.4 | -11.0 | -5.6 | -8.0 | 1.4
COc1ccc(Nc2nc(-c3sc(C)nc3C)cs2)c(OC)c1 | 15.7* | 7.8 | 2.2 | 34.8 | 1.5 | 2.8
O=C(c1cccc(Cl)c1)N1CCN(c2ccccn2)CC1 | x | 1.3 | x | x | x | x
Cc1cccc(NC(=S)N(Cc2cccs2)Cc2cc3cc(C)ccc3[nH]c2=O)c1 | x | x | -5.8 | -3.6 | -7.0 | 7.4
COc1ccc(NC(=O)Nc2ccc3c(c2)C(=O)N([C@@H](C)CO)C[C@@H](C)[C@H](CN(C)Cc2ccccc2)OCCCC[C@H](C)O3)cc1 | 0.9 | 0.6 | 0.2 | 13.6 | 52.3* | -15.3
COc1ccc(CCN2C(=O)CSC2c2ccc(OC)c(OC)c2)cc1OC (centres undefined) | x | -14.0 | -10.4 | 0.7 | -9.2 | 0.8
CCOC(=O)c1oc2ccccc2c1NC(=O)CN1CCN(C)CC1 | x | 9.8 | -3.4 | x | -3.2 | 6.8
Cc1ncc(CSc2ccc(Cl)cc2)c(CO)c1O | 0.5 | 1.5 | -13.8 | -18.7 | -5.8 | -0.8
COC(=O)C1=C(C)NC(=O)NC1c1c(O)ccc2ccccc12 (centres undefined) | -1.8 | -5.2 | 3.7 | 6.7 | -13.2 | 5.1
SMILES | CFTR F508del cor | RAD54 branch | LGR2 antag | EWS-Fli inh | RAD52 inh | INS-1E GSIS act
COc1ccccc1S(=O)(=O)N1C[C@@H]2N[C@H](C1)C2c1ccc(-c2ccccc2)cc1 (some centres undefined) | 4.4 | x | -11.7 | 0.4 | 45.3 | 4.0
O=C(CCc1nnc(C2(c3ccc(Cl)cc3)CCC2)o1)N1CCCC1 | 0.1 | -3.7 | -57.2 | x | -4.6 | 2.3
COc1ccccc1C(=O)N(CCC1CCCN1C)c1nc2ccccc2s1 (centres undefined) | 1.8 | x | 97.5* | 61.4* | -3.1 | 3.7
O=C1NCCCCC1NS(=O)(=O)c1cccc2ccccc12 (centres undefined) | 0.1 | 6.2 | -5.6 | -7.8 | -13.2 | -11.2
Clc1ccccc1/C=C/c1nc(-c2ccccn2)no1 | -0.7 | -4.6 | 98.4* | 66.6* | -17.9 | -7.8
c1csc(-c2ccc3ccccc3n2)c1 | x | 1.3 | x | x | x | x
CCCNC(=O)Cn1sc2nc(C)cc(C)c2c1=O | -12.2 | x | 3.2 | 2.2 | -35.2 | 94.2*
Nc1nc(N)c2cc(CNc3ccc(Cl)c(Cl)c3)ccc2n1 | 3.2 | -2.4 | 106.7* | 13.9 | 2.0 | x
COc1cccc(-c2ccc(C3[C@@H]4CN(S(=O)(=O)c5cccc(OC)c5)C[C@H]3N4)cc2)c1 (some centres undefined) | 21.4*! | x | -12.0 | 2.9 | 70.2*! | -29.3
CN(C)c1ccc2c(c1)[C@@H]1C[C@H](CC(=O)NCCN3CCCCC3)O[C@H](CO)[C@@H]1O2 | -1.4 | u | 4.3 | -2.1 | 40.4 | 17.3
Cc1ccc(C(=O)OCC(=O)NC(C)c2ccccc2)s1 (centres undefined) | 5.2 | 12.0 | -13.4 | -8.4 | -17.2 | 26.8
C=CCNc1nc(NCC)nc(N2CCOCC2)n1 | x | 1.0 | x | x | x | x
COC(=O)c1ccc(NC(=O)c2ccc3c(c2)C(=O)N(C)C3=O)cc1 | 0.7 | -6.5 | -3.9 | -11.6 | -16.5 | x
CN1CCN(c2ccc(CNC(=O)c3cccc4c(-c5ccc(F)c(F)c5)coc34)cc2)CC1 | x | 16.3 | x | x | x | x
CCCC(=O)NC(c1ccc(C(C)C)cc1)c1ccc2cccnc2c1O (centres undefined) | 12.4* | 4.2 | 22.5 | 44.6 | -2.8 | x

Screening results as filed in PubChem.
